Measurements from ChEMBL document CHEMBL2218924, “A broad activity screen in support of a chemogenomic map for kinase signalling research and drug discovery” (Biochem J, 2013).

Experiments:
[1] = target: T1, Ephrin type-A receptor 3 (Homo sapiens) (UniProt P29320); settings: at 10 µM
T1 sequence (whole entry): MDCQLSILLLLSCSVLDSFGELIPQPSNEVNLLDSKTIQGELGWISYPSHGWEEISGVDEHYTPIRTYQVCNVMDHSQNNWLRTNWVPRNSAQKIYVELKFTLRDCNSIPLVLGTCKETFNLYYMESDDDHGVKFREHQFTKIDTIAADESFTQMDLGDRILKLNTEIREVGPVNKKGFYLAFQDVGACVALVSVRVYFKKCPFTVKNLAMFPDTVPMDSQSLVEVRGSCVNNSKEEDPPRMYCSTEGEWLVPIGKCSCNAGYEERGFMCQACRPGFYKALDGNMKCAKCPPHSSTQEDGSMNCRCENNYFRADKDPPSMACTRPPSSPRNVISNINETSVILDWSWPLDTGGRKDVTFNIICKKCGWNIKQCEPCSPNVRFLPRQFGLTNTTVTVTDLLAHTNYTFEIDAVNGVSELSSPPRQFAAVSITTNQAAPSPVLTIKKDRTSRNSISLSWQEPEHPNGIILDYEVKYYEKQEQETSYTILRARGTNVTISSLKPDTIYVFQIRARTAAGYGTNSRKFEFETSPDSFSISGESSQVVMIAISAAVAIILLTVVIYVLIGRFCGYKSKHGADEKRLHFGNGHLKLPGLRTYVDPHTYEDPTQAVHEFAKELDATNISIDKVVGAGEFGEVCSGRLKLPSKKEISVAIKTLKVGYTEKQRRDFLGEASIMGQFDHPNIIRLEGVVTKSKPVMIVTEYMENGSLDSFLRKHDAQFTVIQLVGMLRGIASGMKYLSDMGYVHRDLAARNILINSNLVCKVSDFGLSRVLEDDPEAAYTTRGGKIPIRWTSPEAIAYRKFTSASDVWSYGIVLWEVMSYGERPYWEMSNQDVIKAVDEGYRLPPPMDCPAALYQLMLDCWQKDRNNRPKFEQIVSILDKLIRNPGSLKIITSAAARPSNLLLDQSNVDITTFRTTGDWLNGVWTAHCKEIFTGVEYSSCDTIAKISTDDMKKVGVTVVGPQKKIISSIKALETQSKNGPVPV

[2] = target: Ephrin type-A receptor 4 (Homo sapiens) (UniProt P54764); settings: at 1 µM
[3] = target: Ephrin type-A receptor 4 (Homo sapiens) (UniProt P54764); settings: at 10 µM
[4] = target: Ephrin type-A receptor 5 (Homo sapiens) (UniProt P54756); settings: at 1 µM
[5] = target: Ephrin type-A receptor 5 (Homo sapiens) (UniProt P54756); settings: at 10 µM
[6] = target: Ephrin type-A receptor 7 (Homo sapiens) (UniProt Q15375); settings: at 1 µM
[7] = target: Ephrin type-A receptor 7 (Homo sapiens) (UniProt Q15375); settings: at 10 µM
[8] = target: T2, Ephrin type-A receptor 8 (Homo sapiens) (UniProt P29322); settings: at 1 µM
T2 sequence (whole entry): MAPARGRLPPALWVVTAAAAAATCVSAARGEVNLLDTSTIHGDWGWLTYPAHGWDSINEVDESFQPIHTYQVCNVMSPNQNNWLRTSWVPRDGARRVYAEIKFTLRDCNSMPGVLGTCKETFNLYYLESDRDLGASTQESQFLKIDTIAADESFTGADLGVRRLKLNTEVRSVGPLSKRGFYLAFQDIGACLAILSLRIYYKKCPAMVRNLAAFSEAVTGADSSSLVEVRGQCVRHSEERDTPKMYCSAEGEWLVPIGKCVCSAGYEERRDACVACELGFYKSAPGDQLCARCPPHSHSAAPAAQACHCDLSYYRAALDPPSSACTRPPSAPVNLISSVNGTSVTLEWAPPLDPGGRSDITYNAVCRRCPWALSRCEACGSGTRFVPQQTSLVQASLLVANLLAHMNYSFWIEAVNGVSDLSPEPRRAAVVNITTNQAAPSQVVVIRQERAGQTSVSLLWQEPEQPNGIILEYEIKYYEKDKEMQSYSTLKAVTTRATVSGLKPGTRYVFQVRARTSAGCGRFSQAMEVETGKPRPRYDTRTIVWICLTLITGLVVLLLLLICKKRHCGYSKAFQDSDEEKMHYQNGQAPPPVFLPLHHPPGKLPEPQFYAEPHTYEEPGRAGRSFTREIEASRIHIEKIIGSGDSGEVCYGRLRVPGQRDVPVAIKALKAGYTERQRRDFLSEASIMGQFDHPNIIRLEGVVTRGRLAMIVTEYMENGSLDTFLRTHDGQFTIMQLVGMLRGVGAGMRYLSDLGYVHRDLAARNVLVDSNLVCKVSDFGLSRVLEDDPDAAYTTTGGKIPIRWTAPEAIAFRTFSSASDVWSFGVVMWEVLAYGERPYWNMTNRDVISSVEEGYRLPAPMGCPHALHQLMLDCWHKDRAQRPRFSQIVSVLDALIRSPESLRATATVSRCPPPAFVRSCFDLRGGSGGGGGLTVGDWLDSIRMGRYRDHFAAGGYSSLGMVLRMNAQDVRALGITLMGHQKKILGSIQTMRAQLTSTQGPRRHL

[9] = target: T2, Ephrin type-A receptor 8 (Homo sapiens); settings: at 10 µM
[10] = target: T3, Ephrin type-B receptor 1 (Homo sapiens) (UniProt P54762); settings: at 1 µM
T3 sequence (whole entry): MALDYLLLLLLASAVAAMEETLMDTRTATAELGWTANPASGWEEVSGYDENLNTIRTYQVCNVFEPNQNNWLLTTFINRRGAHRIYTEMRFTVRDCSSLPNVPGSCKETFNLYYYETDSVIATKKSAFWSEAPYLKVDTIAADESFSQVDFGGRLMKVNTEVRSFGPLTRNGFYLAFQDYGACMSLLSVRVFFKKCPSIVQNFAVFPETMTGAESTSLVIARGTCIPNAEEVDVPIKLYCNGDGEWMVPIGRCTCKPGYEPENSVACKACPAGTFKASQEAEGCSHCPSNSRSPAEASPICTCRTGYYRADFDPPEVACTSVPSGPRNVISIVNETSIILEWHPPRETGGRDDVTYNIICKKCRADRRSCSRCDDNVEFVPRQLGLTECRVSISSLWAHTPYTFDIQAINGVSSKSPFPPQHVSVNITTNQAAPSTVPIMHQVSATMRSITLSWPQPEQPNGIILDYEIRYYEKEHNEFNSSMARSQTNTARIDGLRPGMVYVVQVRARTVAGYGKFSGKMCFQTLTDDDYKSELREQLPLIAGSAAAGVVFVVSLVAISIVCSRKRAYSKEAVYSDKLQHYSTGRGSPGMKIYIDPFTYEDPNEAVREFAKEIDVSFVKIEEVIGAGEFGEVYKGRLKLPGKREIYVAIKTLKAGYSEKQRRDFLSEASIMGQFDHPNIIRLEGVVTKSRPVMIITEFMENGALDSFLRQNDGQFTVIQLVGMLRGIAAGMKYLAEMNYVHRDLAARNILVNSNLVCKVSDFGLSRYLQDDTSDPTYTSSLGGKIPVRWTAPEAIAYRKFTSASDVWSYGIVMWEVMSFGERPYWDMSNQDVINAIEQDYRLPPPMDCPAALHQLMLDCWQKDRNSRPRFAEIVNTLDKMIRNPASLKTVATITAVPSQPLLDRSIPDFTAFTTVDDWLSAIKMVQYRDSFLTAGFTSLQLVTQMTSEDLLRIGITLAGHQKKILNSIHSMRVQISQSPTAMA

Chain of Ephrin type-A receptor 4 (Homo sapiens) (P54764 whole entry): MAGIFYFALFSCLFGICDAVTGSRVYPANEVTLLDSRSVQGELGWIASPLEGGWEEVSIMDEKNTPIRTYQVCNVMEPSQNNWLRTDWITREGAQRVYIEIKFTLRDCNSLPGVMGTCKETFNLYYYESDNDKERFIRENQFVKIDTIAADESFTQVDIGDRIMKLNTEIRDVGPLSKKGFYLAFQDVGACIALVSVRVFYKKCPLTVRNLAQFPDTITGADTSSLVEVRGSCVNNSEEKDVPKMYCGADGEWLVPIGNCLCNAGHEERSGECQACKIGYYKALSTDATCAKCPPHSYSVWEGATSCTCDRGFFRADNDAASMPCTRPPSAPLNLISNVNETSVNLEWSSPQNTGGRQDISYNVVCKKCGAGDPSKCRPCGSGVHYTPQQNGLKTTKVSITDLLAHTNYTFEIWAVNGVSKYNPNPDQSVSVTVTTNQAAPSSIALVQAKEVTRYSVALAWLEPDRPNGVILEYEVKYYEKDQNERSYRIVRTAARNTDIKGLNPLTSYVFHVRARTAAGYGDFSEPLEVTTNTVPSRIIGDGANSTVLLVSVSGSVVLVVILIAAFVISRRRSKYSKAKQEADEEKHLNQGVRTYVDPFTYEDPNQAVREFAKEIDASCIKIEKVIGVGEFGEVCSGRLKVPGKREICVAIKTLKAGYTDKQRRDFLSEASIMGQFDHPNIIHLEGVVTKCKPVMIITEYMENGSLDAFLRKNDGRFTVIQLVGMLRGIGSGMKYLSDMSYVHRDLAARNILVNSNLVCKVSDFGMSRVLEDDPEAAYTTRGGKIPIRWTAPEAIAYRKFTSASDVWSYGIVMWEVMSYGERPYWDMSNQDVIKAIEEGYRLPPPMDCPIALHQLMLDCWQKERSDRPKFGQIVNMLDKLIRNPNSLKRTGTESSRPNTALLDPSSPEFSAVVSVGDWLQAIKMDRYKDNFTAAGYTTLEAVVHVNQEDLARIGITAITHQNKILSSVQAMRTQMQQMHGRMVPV
Chain of Ephrin type-A receptor 5 (Homo sapiens) (P54756 whole entry): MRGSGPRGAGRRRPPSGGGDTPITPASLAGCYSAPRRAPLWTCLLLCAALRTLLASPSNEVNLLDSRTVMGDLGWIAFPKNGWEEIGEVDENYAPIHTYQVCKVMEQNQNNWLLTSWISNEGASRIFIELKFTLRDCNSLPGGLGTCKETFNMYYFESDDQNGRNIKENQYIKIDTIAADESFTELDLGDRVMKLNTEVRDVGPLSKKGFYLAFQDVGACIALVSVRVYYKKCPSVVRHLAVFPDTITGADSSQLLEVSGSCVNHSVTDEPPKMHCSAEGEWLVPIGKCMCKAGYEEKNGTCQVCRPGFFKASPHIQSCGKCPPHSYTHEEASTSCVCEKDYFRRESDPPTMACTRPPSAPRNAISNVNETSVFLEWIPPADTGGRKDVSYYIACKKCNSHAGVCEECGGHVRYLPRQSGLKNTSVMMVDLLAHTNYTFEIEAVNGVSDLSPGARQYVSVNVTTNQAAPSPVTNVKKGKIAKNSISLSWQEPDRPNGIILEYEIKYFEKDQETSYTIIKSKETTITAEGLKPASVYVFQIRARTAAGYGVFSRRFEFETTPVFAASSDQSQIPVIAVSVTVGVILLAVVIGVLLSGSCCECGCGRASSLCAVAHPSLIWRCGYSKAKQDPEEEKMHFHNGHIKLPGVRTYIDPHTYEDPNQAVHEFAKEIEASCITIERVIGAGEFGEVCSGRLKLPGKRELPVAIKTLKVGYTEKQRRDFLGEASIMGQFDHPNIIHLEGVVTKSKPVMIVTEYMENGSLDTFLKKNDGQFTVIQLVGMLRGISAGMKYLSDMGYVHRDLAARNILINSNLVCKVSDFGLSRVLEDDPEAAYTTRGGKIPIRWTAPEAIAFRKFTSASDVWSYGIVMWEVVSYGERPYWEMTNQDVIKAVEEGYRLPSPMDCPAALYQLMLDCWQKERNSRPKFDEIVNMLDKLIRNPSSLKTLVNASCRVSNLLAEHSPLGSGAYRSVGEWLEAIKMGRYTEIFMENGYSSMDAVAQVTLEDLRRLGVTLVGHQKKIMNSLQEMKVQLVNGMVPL
Chain of Ephrin type-A receptor 7 (Homo sapiens) (Q15375 28-998 limits assumed): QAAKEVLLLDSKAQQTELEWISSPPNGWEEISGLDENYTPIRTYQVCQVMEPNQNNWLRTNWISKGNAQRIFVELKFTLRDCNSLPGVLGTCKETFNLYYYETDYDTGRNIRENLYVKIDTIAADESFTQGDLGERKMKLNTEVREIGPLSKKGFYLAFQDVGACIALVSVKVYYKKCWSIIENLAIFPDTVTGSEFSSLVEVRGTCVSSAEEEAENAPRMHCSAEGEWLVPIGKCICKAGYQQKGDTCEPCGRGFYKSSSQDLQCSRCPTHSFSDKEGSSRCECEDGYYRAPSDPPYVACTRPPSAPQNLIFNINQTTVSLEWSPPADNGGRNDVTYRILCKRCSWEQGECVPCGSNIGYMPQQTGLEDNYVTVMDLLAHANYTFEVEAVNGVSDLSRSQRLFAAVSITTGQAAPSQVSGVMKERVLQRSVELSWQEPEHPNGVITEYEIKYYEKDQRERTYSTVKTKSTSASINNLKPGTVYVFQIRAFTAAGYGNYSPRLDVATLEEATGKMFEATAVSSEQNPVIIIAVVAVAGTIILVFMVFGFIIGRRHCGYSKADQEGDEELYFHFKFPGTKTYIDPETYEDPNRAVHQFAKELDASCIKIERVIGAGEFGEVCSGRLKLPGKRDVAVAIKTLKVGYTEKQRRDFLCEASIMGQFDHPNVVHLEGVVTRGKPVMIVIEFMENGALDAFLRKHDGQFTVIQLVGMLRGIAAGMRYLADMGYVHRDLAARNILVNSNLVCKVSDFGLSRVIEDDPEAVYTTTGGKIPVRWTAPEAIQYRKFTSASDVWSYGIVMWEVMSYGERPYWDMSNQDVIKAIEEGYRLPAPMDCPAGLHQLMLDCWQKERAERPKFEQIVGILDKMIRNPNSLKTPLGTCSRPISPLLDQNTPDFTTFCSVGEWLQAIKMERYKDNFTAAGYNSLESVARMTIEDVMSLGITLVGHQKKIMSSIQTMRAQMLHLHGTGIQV

What does the source list for `Cc1nc(-c2ccccc2)c(-c2ccncc2)o1`?
residual activity [1]: 77%; residual activity [2]: 109%; residual activity [3]: 102%; residual activity [4]: 35%; residual activity [5]: 29%; residual activity [6]: 94%; residual activity [7]: 89%; residual activity [8]: 65%; residual activity [9]: 54%; residual activity [10]: 63%
